Source: PubChem BioAssay
HP1b chromo inh – inhibitors of HP1-beta chromodomain binding to methylated histone tails; AlphaScreen HP1-beta / biotin-H3K9me3 peptide binding; Potency, µM (titrated, usually from 114 µM), actives largely listed as inhibitors; 390,000 compounds, 0.56% hits; AID 540317; further: nearly all actives have a fitted effect of over 70% in size
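Compound inhibition of the preformed complex between 50 nM HP1-beta and 50 nM biotinylated H3K9me3 peptide was read by AlphaScreen. Buffer was PBS pH 7.4 with 0.01% Tween-20. Incubations ran 30 min at room temperature, with 10 ug/mL donor/acceptor beads.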
BAZ2B inh – blocks human BAZ2B. Q9UIF8. AlphaScreen BAZ2B-H3K14Ac peptide displacement. Potency, µM (highest dose often 114 µM), usual class: inhibitors. 360,000 compounds, 4.4% hits; further: nearly all actives have a fitted effect of over 60% in size
Target sequence (Q9UIF8 whole entry, looked up): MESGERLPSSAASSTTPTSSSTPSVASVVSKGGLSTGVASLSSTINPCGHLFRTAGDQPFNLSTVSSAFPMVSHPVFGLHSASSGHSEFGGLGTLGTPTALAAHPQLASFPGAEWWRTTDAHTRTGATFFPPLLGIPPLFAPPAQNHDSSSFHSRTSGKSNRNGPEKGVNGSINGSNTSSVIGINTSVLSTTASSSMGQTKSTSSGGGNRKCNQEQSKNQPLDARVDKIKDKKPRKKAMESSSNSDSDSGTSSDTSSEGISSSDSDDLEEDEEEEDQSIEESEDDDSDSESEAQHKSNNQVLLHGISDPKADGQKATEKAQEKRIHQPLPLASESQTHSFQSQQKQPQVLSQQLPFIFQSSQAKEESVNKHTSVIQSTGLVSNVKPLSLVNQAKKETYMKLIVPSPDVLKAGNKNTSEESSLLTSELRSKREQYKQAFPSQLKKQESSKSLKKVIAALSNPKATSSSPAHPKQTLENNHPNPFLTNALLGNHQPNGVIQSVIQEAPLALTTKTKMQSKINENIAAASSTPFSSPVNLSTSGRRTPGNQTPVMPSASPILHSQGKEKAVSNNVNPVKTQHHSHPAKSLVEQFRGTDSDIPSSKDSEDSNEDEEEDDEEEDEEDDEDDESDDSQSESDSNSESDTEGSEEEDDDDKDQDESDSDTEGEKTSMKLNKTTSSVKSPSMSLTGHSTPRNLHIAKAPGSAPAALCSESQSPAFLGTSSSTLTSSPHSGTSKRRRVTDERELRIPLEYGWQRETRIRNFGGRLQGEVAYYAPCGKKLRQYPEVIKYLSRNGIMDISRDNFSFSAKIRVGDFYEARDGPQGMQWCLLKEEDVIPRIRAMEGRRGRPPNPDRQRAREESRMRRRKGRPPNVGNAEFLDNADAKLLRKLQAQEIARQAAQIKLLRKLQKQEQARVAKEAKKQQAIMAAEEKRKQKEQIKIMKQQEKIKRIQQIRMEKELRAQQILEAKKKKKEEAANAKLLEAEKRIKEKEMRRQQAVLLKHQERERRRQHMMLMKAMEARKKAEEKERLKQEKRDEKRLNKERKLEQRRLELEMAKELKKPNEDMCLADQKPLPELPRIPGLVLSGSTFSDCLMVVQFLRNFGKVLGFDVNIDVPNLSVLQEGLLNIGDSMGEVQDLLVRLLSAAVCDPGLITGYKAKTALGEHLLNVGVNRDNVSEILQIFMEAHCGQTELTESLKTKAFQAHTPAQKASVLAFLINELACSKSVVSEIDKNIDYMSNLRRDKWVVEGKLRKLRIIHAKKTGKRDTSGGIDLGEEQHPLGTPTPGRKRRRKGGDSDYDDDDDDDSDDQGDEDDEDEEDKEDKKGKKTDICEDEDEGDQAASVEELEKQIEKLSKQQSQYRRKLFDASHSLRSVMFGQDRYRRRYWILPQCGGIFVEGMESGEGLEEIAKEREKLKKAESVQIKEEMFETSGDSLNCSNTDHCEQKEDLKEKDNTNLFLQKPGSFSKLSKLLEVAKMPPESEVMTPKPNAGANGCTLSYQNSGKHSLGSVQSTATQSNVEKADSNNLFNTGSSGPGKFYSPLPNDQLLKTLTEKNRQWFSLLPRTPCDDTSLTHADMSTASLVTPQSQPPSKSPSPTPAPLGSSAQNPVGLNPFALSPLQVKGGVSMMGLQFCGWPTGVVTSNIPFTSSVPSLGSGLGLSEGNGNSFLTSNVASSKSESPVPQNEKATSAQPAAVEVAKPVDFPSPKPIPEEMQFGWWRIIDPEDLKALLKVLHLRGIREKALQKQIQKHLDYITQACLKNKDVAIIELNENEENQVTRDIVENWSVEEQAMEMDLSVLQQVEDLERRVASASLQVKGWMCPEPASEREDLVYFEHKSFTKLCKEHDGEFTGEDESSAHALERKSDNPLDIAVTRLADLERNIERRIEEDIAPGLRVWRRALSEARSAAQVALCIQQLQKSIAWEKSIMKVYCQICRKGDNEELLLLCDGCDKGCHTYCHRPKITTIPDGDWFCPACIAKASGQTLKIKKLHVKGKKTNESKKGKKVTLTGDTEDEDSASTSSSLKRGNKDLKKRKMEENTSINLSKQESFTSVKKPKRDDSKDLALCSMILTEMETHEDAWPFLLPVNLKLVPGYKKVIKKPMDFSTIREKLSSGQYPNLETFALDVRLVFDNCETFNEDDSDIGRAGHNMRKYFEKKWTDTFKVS
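Complex of BAZ2B and biotin-H3K14Ac (50 nM apiece) forms over 30 min at RT, then faces library compounds up to 110 uM for another 30 min; AlphaScreen beads added, 20 min dark incubation, luminescence read.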
JMJD2A Tudor – inhibitors of human JMJD2A Tudor domain | Potency, µM (highest dose often 114 µM), usual class: inhibitors | 390,000 compounds, 4.4% hits | O75164 | AlphaScreen JMJD2A-Tudor / H3K4me3 peptide binding | AID 504339; further: nearly all actives have a fitted effect of over 50% in size
GLS inh – blocks human kidney-isoform glutaminase activity | GLS enzymatic activity, qHTS titration | O94925 | AID 624170 | Potency, µM (top dose mostly 45.5 µM), hits mostly inhibitors | 410,000 compounds, 0.21% hits
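Two-point fluorescence kinetic (t0, 30 min RT) for hKGA; glutamate detected via glutamate oxidase–HRP–Amplex Red. Substrate: 1 mM L-glutamine solution; buffer 45 mM KH2PO4, pH 8.2.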
G9a inh – blocks human histone lysine methyltransferase G9a; Potency, µM (series often up to 102 µM), actives largely listed as inhibitors; Q96KQ7; G9a H3K9 monomethylation, AlphaScreen, 2 h; 350,000 compounds, 8.8% hits; AID 504332; further: nearly all actives have a fitted effect of over 75% in size
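AlphaScreen detection with an anti-monomethyl H3K9 antibody quantified product after a 2 h room-temperature reaction containing 500 nM biotinylated H3K9 peptide, 20 µM SAM and 20 nM enzyme, which had been preincubated 15 min with compound.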
Of the large screens only hits and unclear results are named; the others gave an inactive call. Only some compounds are listed: those with a hit (about 10% of all), similar ones and a draw of the others. The call rests on the fitted dose curve; in most records, active means well fitted curve in the direction sought with a large enough effect; inconclusive means small, poorly fitted or top-dose-only effect, or another doubt; inactive means no such curve, though single readings can be large; an effect the other way counts as inactive or inconclusive.

CCOC(=O)N1CCc2c(sc(NCc3ccc(OC)c(OC)c3OC)c2C(=O)Nc2ccc(OC)cc2OC)C1	HP1b chromo inh inconclusive, BAZ2B inh inconclusive, JMJD2A Tudor inconclusive, G9a inh 7.08µM
O=C(NNC(=O)c1cccc(-n2cccc2)c1)c1ccc(F)cc1	BAZ2B inh 40µM, JMJD2A Tudor inconclusive
NNC(=O)Cn1c(-c2ccccn2)nc2ccccc21	none
COc1ccc(CN2CCCC(CO)(Cc3ccc(F)cc3)C2)cc1C (configuration not stated)	none
CCCC(CCC(=O)Nc1cc([N+](=O)[O-])ccc1O)C(=O)O (configuration not stated)	BAZ2B inh 56µM, G9a inh inconclusive
Cc1ccc(C(=O)N/C(=C/c2ccco2)C(=O)N2CCC(C)CC2)cc1	G9a inh 18µM
O=C(CSc1nc2ccccc2c(=O)n1CC1CCCO1)NCc1ccc2c(c1)OCO2 (configuration not stated)	JMJD2A Tudor inconclusive
Cc1ccc(C2=NOC(=O)/C2=C\c2ccccc2)cc1	none (no result: BAZ2B inh, G9a inh)
CC12CC3CC(C)(C1)CC(C(=O)Nc1nn[nH]n1)(C3)C2	BAZ2B inh inconclusive, JMJD2A Tudor 20µM, G9a inh 35µM
OCCCNCc1ccc(N(c2ccccc2)c2ccccc2)cc1	HP1b chromo inh 71µM, BAZ2B inh 56µM, JMJD2A Tudor 40µM, G9a inh 13µM
CCN1C(=O)C(CC(=O)Nc2ccc(C)cc2C)Nc2cc(S(=O)(=O)N(C)C)ccc21 (configuration not stated)	none
C=CCN1C(=O)S/C(=C/c2ccc(Sc3nc4ccccc4[nH]3)o2)C1=O	G9a inh 2µM
CC(=O)OCC(=O)NCc1ccc2c(c1)OCO2	none
COc1ccc(OCCOCCN2CCc3ccccc3C2)cc1	HP1b chromo inh inconclusive, BAZ2B inh 50µM, JMJD2A Tudor 2.5µM, G9a inh 10µM (no result: GLS inh)
O=C(CN1C(=O)NC(Cc2c[nH]c3ccccc23)C1=O)Nc1cccc(S(=O)(=O)N2CCOCC2)c1 (configuration not stated)	none (no result: G9a inh)
CC(=O)N1c2ccccc2Sc2ccccc21	none
Cc1cccc(C)c1C(=O)N[C@@H](Cc1ccccc1)C(=O)O	none
O=[N+]([O-])c1cnc(Sc2ccncn2)s1	G9a inh 10µM
CC(=O)Nc1cccc(C(=O)OC(C)C(=O)Nc2ccc(S(=O)(=O)N3CCCC3)cc2)c1 (configuration not stated)	G9a inh 50µM
CC(N)(Cc1ccc(O)c(O)c1)C(=O)O (configuration not stated)	G9a inh 0.95µM (no result: HP1b chromo inh, BAZ2B inh, JMJD2A Tudor, GLS inh)
CN1/C(=C\C=O)C(C)(C)c2ccccc21	none (no result: BAZ2B inh)
Cc1ccc(NC(=O)[C@H](Cc2ccccc2)NC(=O)[C@@H]2Cc3ccccc3CN2)c(C)c1	G9a inh 35.5µM
COC(=O)CNC(=O)N1CCN(S(=O)(=O)c2ccc3c(ccn3C)c2)CC1	none
CC(=O)CSc1nsc(SCC(C)=O)c1C#N	G9a inh 8.9µM
O=C1ON=C(c2ccccc2)/C1=C\c1ccco1	BAZ2B inh inconclusive, G9a inh 32µM
O=C(COC(=O)c1ccc([N+](=O)[O-])s1)NCc1ccccc1	G9a inh inconclusive
COCCn1c(=O)c2c(nc3n2CC(C)CN3Cc2ccccc2)n(C)c1=O (configuration not stated)	none
CCOC(=O)C1(Cc2ccccc2)CCN(Cc2ccc(C)s2)CC1	none
COC(=O)NN1C(=O)C(c2ccccc2)=C(c2ccc(Cl)cc2)C1=O	none (no result: BAZ2B inh, G9a inh)
CCN1CCN(C(=S)Nc2ccc(C(C)=O)cc2)CC1	G9a inh inconclusive
c1ccc2nc3c(nc2c1)c1ccccc1n3CCN1CCOCC1	none
O=C(c1ccco1)N1CCN(c2ccc(F)cc2)CC1	none
COc1ccc(CN(C)C(=O)Cn2cc(C)c(=O)[nH]c2=O)cc1OC	JMJD2A Tudor 79.4µM (no result: BAZ2B inh, G9a inh)
COC(=O)CCCCC(=O)C1C(=O)CC(C)(C)C(C(=O)OC)C1=O (configuration not stated)	JMJD2A Tudor inconclusive, G9a inh inconclusive
COc1ccc2c(c1OC)C(=O)OC2CC(=O)c1ccc(O)c(O)c1 (configuration not stated)	BAZ2B inh inconclusive, JMJD2A Tudor 5.01µM, G9a inh 39.8µM
CCn1cc(C(=O)Nc2cccc(Cl)c2)c2cc(OC)c(OC)cc2c1=O	none
Cc1cc(S(=O)(=O)N2CCC(N3CCCCC3)CC2)ccc1-n1cnnn1	BAZ2B inh inconclusive, G9a inh 50µM
C=CCSC1=C(C#N)C(c2ccccc2C)CC(=O)N1 (configuration not stated)	none
C#CCOCCOCCOCCNc1nc(N2CCN(C(=O)[C@H]([C@@H](C)CC)n3cc([C@@H](N)CO)nn3)CC2)nc(N2CCN(C(=O)[C@H](Cc3ccc(O)cc3)n3cc([C@@H](N)C(C)CC)nn3)CC2)n1 (some centres not stated)	BAZ2B inh 35µM, JMJD2A Tudor 35µM, G9a inh inconclusive
COc1cc(OC)c(C2=NOC(C(=O)NCc3cccnc3)C2)cc1Cl (configuration not stated)	none (no result: G9a inh)
N#CC1=C2SCN(Cc3ccccc3)CN2C(=O)CC1c1ccc2c(c1)OCO2 (configuration not stated)	HP1b chromo inh inconclusive, BAZ2B inh 50µM, JMJD2A Tudor 50µM, G9a inh inconclusive
COc1ccc(OCC(O)CNC(C)c2ccccc2)cc1 (configuration not stated)	none
Cc1ccccc1OCC(=O)NC(Cc1c[nH]c2ccccc12)C(=O)O (configuration not stated)	none
Oc1c(CN2CCOCC2)cc(-c2ccccc2)cc1CN1CCOCC1	none
Cc1cc(OCC(O)CN2CCN(c3cccc(Cl)c3)CC2)ccc1Cl (configuration not stated)	JMJD2A Tudor 79µM
Oc1cccnc1CN1CCOCC1	JMJD2A Tudor 7.94µM (no result: BAZ2B inh, G9a inh)
Cc1cc(=O)n(CCO)c(O)c1C#N	BAZ2B inh inconclusive, JMJD2A Tudor inconclusive, G9a inh inconclusive
C#CCOc1ccc(/C=C2/C(=O)ON=C2C)cc1Br	G9a inh 35µM
Cc1cc(C)nc(NS(=O)(=O)c2ccc(NC(=O)CCN3C(=O)c4ccccc4C3=O)cc2)n1	none
COc1cccc(-c2nnc(SCC3CNC(=O)O3)n2-c2ccc(Cl)cc2)c1 (configuration not stated)	G9a inh 14µM
COc1ccc(CN(C)CC2CCCN(CCc3ccccc3C)C2)cc1O (configuration not stated)	none (no result: G9a inh)
COc1ccccc1NC(=O)N1CCN(CCc2ccccc2)CC1	none (no result: G9a inh)
CC(=O)N1CCN(c2ccc(NC(=O)c3ccc4c(c3)OCCO4)cc2)CC1	G9a inh inconclusive
Cc1cc(S(=O)(=O)N(Cc2ccccc2)Cc2ccc(N(C)C)cc2)ccc1-n1cnnn1	JMJD2A Tudor 40µM, G9a inh 8.9µM
N#C/C(=C\c1cccc([N+](=O)[O-])c1)c1nnc2n1CCCCC2	none
Cc1cc(N/N=C2/CCCc3ccccc32)nc2ccccc12	BAZ2B inh inconclusive, JMJD2A Tudor inconclusive, G9a inh 50µM
C[C@]12CC[C@@H]3c4ccc(O)cc4[C@@H](O)C[C@H]3[C@@H]1CC[C@@H]2O	none (no result: HP1b chromo inh, JMJD2A Tudor, GLS inh)
NC1CCN(c2c(F)cc3c(=O)c(C(=O)O)cn(C4CC4)c3c2Cl)C1 (configuration not stated)	BAZ2B inh inconclusive, G9a inh 71µM
O=C(NCC1(c2ccccc2)CCOCC1)c1ccc(Br)o1	none
Cc1cc(/C=c2\sc3nc4ccccc4n3c2=O)c(C)n1-c1ccc(C(=O)O)cc1	BAZ2B inh inconclusive, G9a inh 25µM
